Sampled rows, rich in hits. Any-hit rate of the full collection: about 1.2%.
GALR2 blocker: GALR2 (human) receptor antagonism; O43603; GALR2-expressing cells, antagonist mode; inhibition, % at 4 µM; 140,000 tested, 0.39% active; AID 828; in the data active = inhibition above about 27%;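 note: cells stimulated with galanin 1-16 at roughly its EC80; 0% = agonist challenge control and 100% = basal control without agonist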
S1P2 ag: agonists of human S1P2 receptor | O95136 | S1P2-expressing cell line, agonist reporter read-out | activation, % at 4.5 µM | 97,000 tested, 0.46% active; in the data active = activation above about 16%;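 note: 0% = vehicle low control and 100% = maximal reference agonist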
Target sequence (O95136 whole entry, looked up): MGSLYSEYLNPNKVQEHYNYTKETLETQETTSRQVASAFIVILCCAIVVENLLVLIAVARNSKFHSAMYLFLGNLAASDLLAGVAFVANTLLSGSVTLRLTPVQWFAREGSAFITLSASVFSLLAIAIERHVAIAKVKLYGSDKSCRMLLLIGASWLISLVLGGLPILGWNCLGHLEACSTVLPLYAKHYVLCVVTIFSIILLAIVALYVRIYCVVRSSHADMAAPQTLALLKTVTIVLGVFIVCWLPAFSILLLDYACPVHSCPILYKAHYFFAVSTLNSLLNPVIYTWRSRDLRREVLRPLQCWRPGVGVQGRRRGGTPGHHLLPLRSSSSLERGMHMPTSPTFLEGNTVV
GALR2 agonist: agonists of human galanin receptor 2 (GALR2); GALR2-expressing cells, agonist activation read-out; activation, % (concentration not given with the values); 140,000 tested, 0.48% active; AID 803; in the data active = activation above about 5%, passing the limit was not always enough;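 note: 0% = vehicle buffer wells and 100% = reference agonist at full effect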
S1P2 antag: S1P2 (human) receptor antagonism | AID 736 | cell-based S1P2 antagonist assay, inhibition at 5 uM | O95136 | inhibition, % at 5 µM | 97,000 tested, 0.21% active; in the data active = inhibition above about 45%;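 note: CRE beta-lactamase reporter cells expressing human S1P2 stimulated with S1P; 0% = agonist at EC80 alone and 100% = agonist plus reference antagonist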
* hit, by the source's call; x = no result given.

SMILES	GALR2 blocker	S1P2 ag	GALR2 agonist	S1P2 antag
C=CCn1c(N)c(C(=O)Nc2ccccc2)c2nc3ccccc3nc21	-9	x	8.1*	x
CCN1C(=O)C(F)(CC)C(=O)c2ccccc21 (centres undefined)	2	x	0	x
COCc1c(C(=O)N2CCN(c3ccc(C(F)(F)F)cn3)CC2)oc2ccccc12	-23	-2	-1	-7
CN1/C(=C\C(=O)C(F)F)C(C)(C)c2ccccc21	4	-2	0	15
CCn1cc(C(=O)NCc2ccc(C)o2)c2cc(OC)c(OC)cc2c1=O	-9	17*	0	-22
COc1cc(C2C3=C(Nc4ncnn42)c2ccccc2CC3)cc(OC)c1OC (centres undefined)	35*	-2	5.0*	6
CCOc1ccc(N(CC(=O)NCc2ccccc2)S(=O)(=O)c2c(C)noc2C)cc1	0	-4	-3	12
CC(/C=N/NC(=O)c1cc(-c2cccs2)[nH]n1)=C\c1ccccc1	-6	x	1	x
Nc1ccc2nc(CN3CCOCC3)[nH]c2c1	7	-2	-2	-2
CCOC(=O)c1ccccc1NC(=O)CSc1nc2ccccc2n1CC(=O)N1CCCC1	0	32*	0	-61
COCCCn1c(=N)c(C(=O)NCC2CCCO2)cc2c(=O)n3ccccc3nc21 (centres undefined)	-10	24*	19*	-31
Cc1ccc(-c2nnn(CC(=O)N3CCCc4ccccc43)n2)cc1	-6	-6	-2	9
COCCCNC(=O)c1c(N)n(/N=C/c2cccs2)c2nc3ccccc3nc12	-12	x	20*	x
Cc1nc(SCC(=O)Nc2ccccc2)c2oc3ccccc3c2n1	2	17*	-3	-32
Cc1[nH]n(-c2ncc(-c3ccccc3)s2)c(=O)c1C(c1ccc(Cl)cc1)C(C#N)C#N (centres undefined)	-6	x	-1	x
CC(C)(C)c1ccc(C(=O)NNC(=O)c2cccc(Br)c2)cc1	-9	23*	1	21
COc1ccccc1N=c1oc2cc(O)ccc2cc1C(=O)NCC1CCCO1 (centres undefined)	-15	16	29*	-16
Cc1c(C(=O)Nc2ccc(OC(F)(F)F)cc2)sc2nc3n(c(=O)c12)CCC3	15	-4	-1	58*
CN1/C(=C\C(=O)c2ccco2)C(C)(C)c2ccccc21	6	18*	4	16
CCOc1cc(C2C3=C(CCCC3=O)N(CCC(=O)O)C3=C2C(=O)CCC3)ccc1OS(=O)(=O)c1ccc(C)cc1	-2	x	1	x
Cc1ccc(S(=O)(=O)Oc2ccc(C3C4=C(CCCC4=O)N(CCC(=O)O)C4=C3C(=O)CCC4)cc2Cl)cc1	9	x	6.6*	x
CC(C)=CC(=O)NCc1c(Cl)cccc1-n1cccc1	-19	-6	-3	15
COCCNC(=O)c1c(N)n(-c2ccccc2)c2nc3ccccc3nc12	2	6	4.9*	-17
CCn1nc(NC(=O)c2ccccn2)c2cc3cccc(C)c3nc21	-17	19*	6	-33
O=c1c2c(-c3ccco3)csc2nc(SCc2cn3cccnc3n2)n1-c1ccccc1	-29	20*	3	-40
SMILES	GALR2 blocker	S1P2 ag	GALR2 agonist	S1P2 antag
CCCn1c2ccccc2c2nnc(SC(CC)C(=O)Nc3sc4c(c3C#N)CCCC4)nc21 (centres undefined)	6	-2	-2	-23
CCN1CCN(c2nc3c(c(=O)[nH]c(=O)n3C)n2CCSc2nc3ccccc3s2)CC1	5	-2	0	8
CCN(CC(=O)Nc1c(C(=O)OC)[nH]c2ccc(Cl)cc12)c1ccc2c(c1)OCO2	7	-5	0	4
COc1ccc(C(c2c[nH]c3ccccc23)c2c[nH]c3ccccc23)cc1O	-6	89*	-1	5
N#Cc1c(-c2ccc3c(c2)OCO3)csc1N	-5	-5	-3	-10
COC(=O)Cc1c(C)c2ccc(OCC(=O)N3CCOCC3)cc2oc1=O	-1	-3	-2	3
O=S(=O)(c1ccc(N2CCC(c3ccc(Cl)cc3)=N2)cc1)N(CCO)CCO	-40	111*	90*	-208
Cc1c(C(=O)N/N=C/c2ccc(N(C)C)cc2)[nH]c2ccc(Cl)cc12	4	x	6.4*	x
CN(c1ccccc1)c1ccc(/C=C/[N+](=O)[O-])cc1	24	x	5.5*	x
COc1cc(-c2nnc(COC(=O)c3c4c(nc5ccccc35)CCCC4)o2)cc(OC)c1OC	-2	43*	-1	-21
CC(CSc1nc2ccccc2s1)Cn1c(N2CCCC2)nc2c1c(=O)[nH]c(=O)n2C (centres undefined)	3	30*	0	-22
CCSc1ccc(-c2nn(-c3ccccc3)cc2/C=C(/C#N)C(=O)NC)cc1	9	x	26*	x
c1ccc(-c2csc3ncnc(N4CCc5ccccc5C4)c23)cc1	4	x	-2	x
COc1cc(C(=O)Nc2sc3c(c2C(=O)NCc2ccco2)CCCC3)cc(OC)c1OC	-7	23*	0	-21
NC1=NC(=O)/C(=C/c2cn(Cc3ccccc3)c3ccccc23)S1	3	x	5.3*	x
Cn1nnnc1SCC(=O)N1c2ccccc2Sc2ccccc21	-5	2	-1	15
C=CCNC(=O)Nc1ccc2oc(C)nc2c1	-5	-6	-3	22
CCOCCCn1c(=NC(C)=O)c(C(=O)OCC)cc2c(=O)n3ccccc3nc21	0	19*	7.8*	-40
Cc1sc2ncnc(NCC3(N4CCOCC4)CCCCC3)c2c1C	-6	-5	-3	-11
Cc1cccn2c(=O)c3cc(C(=O)NCCc4ccccc4)c(=N)n(CCCn4ccnc4)c3nc12	-5	64*	8	-98
Nc1ccc2c(c1)sc1ccccc12	9	x	-1	x
CCn1cc(C(=O)Nc2ccc3c(c2)OCCO3)c2cc(OC)c(OC)cc2c1=O	-7	29*	-2	1
CCOC(=O)c1cc2c(=O)n3ccccc3nc2n(CCCOC)c1=NC(=O)c1cccnc1	-19	22*	3	-18
CCCn1c(SCC(=O)c2c(C)[nH]c(C)c2C(=O)OCC)nc2ccccc21	3	x	-1	x
O=C1CCCN1CCCNc1ncnc2c1[nH]c1ccc(Cl)cc12	-18	17*	-1	11
SMILES	GALR2 blocker	S1P2 ag	GALR2 agonist	S1P2 antag
O=C(CCn1c(=O)oc2ccccc21)Nc1ccccc1	-14	0	7.9*	6
Cc1cc(/C=C2/SC(=S)N(c3cccc(Cl)c3)C2=O)c(C)n1-c1cccnc1	12	-6	-2	74*
Cc1ccc(S(=O)(=O)N(C)c2ccc(OCC(=O)O)cc2)cc1	-13	-4	1	0
COc1ccc(Cn2c(N)c(C#N)c3nc4ccccc4nc32)cc1	-9	31*	3	-62
Cc1nn(-c2ccccc2)c(Oc2ccccc2)c1C=O	-8	x	0	x
NC(=O)CSc1nc2scc(-c3ccco3)c2c(=O)n1-c1ccccc1	-2	-4	-4	-16
CCc1ccc(NC(=O)N(Cc2ccco2)C(C)c2cccs2)cc1 (centres undefined)	6	41*	-2	9
Cc1nc2ccccc2cc1OCc1ccc(Cl)cc1	20	-3	0	70*
Nc1nc2nc(-c3ccc(OCc4ccccc4)cc3)cc(C(F)(F)F)n2n1	2	33*	5	-70
CCSc1nc(-c2ccccc2)nc(C(Cl)Cl)n1	-4	x	7.6*	x
